EphB4 ephrin blk – EphB4-ephrin-B2 interaction antagonism. P54760. EphB4 LBD / TNYL-RAW-Alexa532 peptide, fluorescence polarization. inhibition, % at 7 µM. 0.15% of 97,000 active. AID 720;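 active = inhibition above the screen-wide mean inhibition plus 3 SD, cut at about 15% in these data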
CYP2C19 act – activators of human cytochrome P450 2C19 | recombinant CYP2C19, luciferin-H EGE luminescence; active compounds read high; 0 = fully inhibited enzyme, 1 = untreated enzyme | P33261 | AID 1025 | 96,000 tested, under 10 active | activation factor at 5 µM;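 active = activation factor of at least 2 at 5 µM in the primary screen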
CYP2C9 act – increases human cytochrome P450 2C9 activity | P11712 | recombinant CYP2C9, luciferin-H conversion, luminescence; active compounds read high; factor 1 = untreated enzyme, 0 = blocked | activation factor at 5 µM | 1.4% of 96,000 active | AID 1024;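 active = activation factor of 2 or more for CYP2C9 at a 5 µM dose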
Target sequence (P11712 whole entry, looked up): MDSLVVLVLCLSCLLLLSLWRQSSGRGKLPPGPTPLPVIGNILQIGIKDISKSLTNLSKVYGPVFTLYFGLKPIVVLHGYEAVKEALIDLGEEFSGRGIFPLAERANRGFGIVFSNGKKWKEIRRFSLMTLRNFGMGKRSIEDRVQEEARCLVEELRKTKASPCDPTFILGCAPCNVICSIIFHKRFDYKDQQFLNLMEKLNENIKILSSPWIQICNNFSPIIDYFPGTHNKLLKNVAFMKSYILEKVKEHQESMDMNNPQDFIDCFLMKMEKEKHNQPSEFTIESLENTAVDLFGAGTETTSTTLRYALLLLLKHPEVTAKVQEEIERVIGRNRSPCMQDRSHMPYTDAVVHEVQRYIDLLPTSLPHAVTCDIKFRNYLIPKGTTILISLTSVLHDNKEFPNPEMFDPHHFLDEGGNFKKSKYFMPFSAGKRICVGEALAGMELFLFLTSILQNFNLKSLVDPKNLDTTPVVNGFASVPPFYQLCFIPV
CYP2C9 inhib – blocks human cytochrome P450 2C9; P11712; CYP2C9 Supersomes, luciferin-H conversion, luminescence; inhibition, % at 5 µM; 20% of 96,000 active; AID 777;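 active = blocking of liver enzyme CYP2C9 beyond about 50% at 5 µM, limit read from the data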
CYP2C19 inhib – human CYP2C19 inhibition; P33261; CYP2C19 Supersomes, luciferin-H EGE luminescence, 30 min; inhibition, % at 5 µM; 21% of 96,000 active;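 active = CYP2C19 inhibition above a set limit at 5 µM in the primary screen, cut at about 50% in these data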
A number is an active result; - = inactive; . = no result given. Only some compounds are listed: those with a hit (about 27% of all), similar ones and a draw of the others.

SMILES	EphB4 ephrin blk	CYP2C19 act	CYP2C9 act	CYP2C9 inhib	CYP2C19 inhib
Cc1cc(C(=O)N2CCc3ccccc32)c2cc(F)ccc2n1	-	-	-	-	-
COc1ccccc1C(=O)Nc1c2c(nn1-c1cccc(C)c1C)CS(=O)(=O)C2	-	-	-	-	-
CCOC(=O)N1CCN(C(=O)CSc2nnc(-c3ccc(Cl)s3)o2)CC1	-	-	-	-	-
CCc1ccc(C2=NN(c3ccc(S(N)(=O)=O)cc3)C(c3ccc(F)cc3)C2)cc1 (configuration not stated)	-	-	-	-	-
CC1=NN(c2ccccc2)C(=O)C1N=Nc1ccc(N)cc1 (configuration not stated)	-	-	-	-	-
O=C(CN(Cc1ccco1)C(=O)CNS(=O)(=O)c1ccc(F)cc1)NCc1ccc(F)cc1	-	-	-	-	-
CCOC(=O)Cn1c(=O)oc2cc(S(=O)(=O)Nc3ccc(F)cc3)ccc21	-	-	-	58	-
Cn1c(=Nc2ccccc2)sc2ccccc21	-	-	-	-	81.2
Cc1ccc(CSCC(=O)Nc2ccc3c(c2)OCO3)cc1	-	-	-	-	59
COc1ccccc1CNC(=O)c1cccc(N(C)C)c1	-	-	2.3	-	-
CCOC(=O)C1=C(C)NC(=O)NC1c1c(C)nn(-c2ccccc2)c1Cl (configuration not stated)	.	-	-	-	-
COc1ccc(NC(=O)c2cccs2)cc1O	-	-	-	-	-
Cc1cccc(CN2CCN(C(=O)c3ccccc3F)CC2)c1	-	-	-	68.4	99.1
O=C(NCCC1=CCCCC1)C1CC(=O)N(C2CCCCCC2)C1 (configuration not stated)	-	-	-	57.4	51.8
CC1=CC(C)(C)N(C(=O)CSc2nnc(N)s2)c2c(C)cc(C)cc21	-	-	-	50.3	59.7
CN(Cc1cccs1)S(=O)(=O)c1cccs1	-	-	-	-	91.5
O=CN(CCN(C=O)CN1CCCCC1)CN1CCCCC1	.	-	-	-	-
O=S(=O)(Cc1ccccc1)N1CCCCCC1	-	-	-	-	66
Cc1nn(-c2ccccc2)c(C)c1/C=N/n1c(-c2ccc(C(C)(C)C)cc2)n[nH]c1=S	-	-	-	81.8	-
CCS(=O)(=O)N1CCN(c2c(Cl)cccc2[N+](=O)[O-])CC1	-	-	-	-	52.5
COc1cccc(NC(=O)C(NCCC(C)C)c2ccccc2)c1 (configuration not stated)	-	-	-	-	-
Cc1cnc(NC(=O)CCCSc2nc3ccccc3s2)s1	-	-	-	-	-
Cc1cc(NC(=O)CSc2nc(CCC3CCCC3)nc3ccccc23)no1	-	-	-	90	87
Cc1ccc(OCC(=O)NN2C(=O)c3ccccc3C2=O)c(C)c1	-	-	-	-	-
CCC(=O)Nc1nc2ccccc2n1Cc1ccccc1	.	-	-	-	-
SMILES	EphB4 ephrin blk	CYP2C19 act	CYP2C9 act	CYP2C9 inhib	CYP2C19 inhib
COc1ccc(-c2nnn(CC(=O)N(Cc3cccs3)C(C)C(=O)NC3CCCC3)n2)cc1OC (configuration not stated)	-	-	-	52.1	56.6
COc1ccc2c(c1)[nH]c1c(=O)n(CCc3cnc[nH]3)cnc12	-	-	-	96.2	84.9
Cc1ccc(OC(=O)c2ccc3snnc3c2)cc1	-	-	-	-	-
CCCn1c(SCC(=O)N2c3ccc(F)cc3CCC2C)nnc1-c1ccccn1 (configuration not stated)	-	.	.	.	.
Cc1ccc(-c2cc(C(F)(F)F)n3ncc(C(=O)NCc4ccco4)c3n2)cc1	-	-	-	54.2	-
CCOc1ccc(OCCN2C(=O)NC3(CCCc4ccccc43)C2=O)cc1 (configuration not stated)	-	-	-	-	-
Cc1ccc(CN2C(=O)CCC2C(=O)NCCN(CC(C)C)CC(C)C)cc1 (configuration not stated)	-	-	-	-	-
O=C(Nc1nnc(C(F)(F)F)s1)C1COc2ccccc2O1 (configuration not stated)	-	-	-	99	56
Cc1cccc(-n2nc3c(c2NC(=O)c2ccc(S(=O)(=O)N4CCOCC4)cc2)CSC3)c1C	-	-	-	-	-
N#Cc1c(N2C(=O)C3C4C=CC(C4)C3C2=O)sc2c1CCC2 (configuration not stated)	-	-	-	-	64
Cc1ccc(S(=O)(=O)C2(C(=O)Nc3ccc4c(c3)OCO4)CC2)cc1	.	-	-	83	87
CS(=O)(=O)N(CC(=O)Nc1ccccc1C(=O)NCc1ccco1)c1ccc2c(c1)OCCO2	-	-	-	91.1	-
CC1CCN(c2oc(Cc3cccc4ccccc34)nc2C#N)CC1	-	-	-	76.3	93.2
NC(=O)c1ccsc1NC(=O)C1CCCCC1	-	-	-	-	63
COC(=O)C1CCN(C(=O)c2cc(OC)c(OC)c(OC)c2)CC1	-	-	-	-	-
CCOC(=O)N1CCN(C(=O)COc2cc(=O)n(CC)c3ccccc23)CC1	-	-	-	-	-
CCOc1cc(NC(=O)C2CC2)c(OCC)cc1NC(=O)c1cccnc1	.	-	-	-	97
Cc1nc2nc(COc3ccccc3)nn2c(C)c1Cl	-	-	-	-	-
O=C(CSc1nc2ccccc2[nH]1)Nc1ccc(F)cc1	-	-	-	84	94
O=C(CCCSc1nnnn1-c1ccccc1)c1ccc(F)cc1	-	-	-	-	58.9
CC1=CC(C)C2C(=O)N(c3ccccc3)C(=O)C2C1 (configuration not stated)	-	-	-	-	-
O=C(CSCc1c(Cl)cccc1Cl)Nc1ccccc1C(=O)N1CCOCC1	-	-	-	92	-
C=CCNc1nc(-c2ccccc2)c(C(=O)OCC)cc1C#N	-	-	-	-	-
Cn1c(CSc2nc3ccccc3s2)n[nH]c1=S	-	-	-	-	54
Cc1c(Cl)cccc1NC(=O)CSc1ncnc2c1cnn2CCc1ccccc1	-	-	-	89.4	63.1
SMILES	EphB4 ephrin blk	CYP2C19 act	CYP2C9 act	CYP2C9 inhib	CYP2C19 inhib
Cc1ccc(/C=C/C(=O)Nn2cnnc2)cc1	-	-	-	-	-
O=C(c1ccccc1)c1cnc(-c2ccc(Cl)cc2)s1	-	-	-	-	-
COC(=O)c1nn(-c2ccccc2)ccc1=O	-	-	-	-	-
CCOC(=O)c1cc(CC)sc1NC(=O)COC	-	-	-	84	-
CO/N=C/c1ccc(Sc2ccccc2)c([N+](=O)[O-])c1	-	-	-	74	-
CCC(=NCc1ccccc1)C1=C(O)C(C(=O)OC)C(C)(C)CC1=O (configuration not stated)	-	-	-	86.3	97.1
